Hits are enriched below; roughly 7.4% of the tested compounds scored in any of these assays.
Tau fil binding: tau filament binding | recombinant tau filaments, thioflavin S fluorescence, 15 h; filaments grown with octadecylsulfate alongside compound | P10636 | 2% of 71,000 active | AID 596 | Potency, µM (series often up to 57.1 µM);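 further: actives lower thioflavin S fluorescence by blocking filaments or displacing dye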
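Assay mix: 1 uM His-tagged tau, 30 uM sodium octadecylsulfate, thioflavine S dye in HEPES/NaCl/DTT buffer. Compound is added prior to the inducer. Fluorescence after 15 h at 37 C.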
CRE-bla Fsk: alters forskolin-stimulated CRE reporter signaling in CHO cells; 2.5% of 71,000 active; Potency, µM (top dose mostly 38.2 µM), most hits filed as activators; CHO CRE-bla reporter (cAMP response element driving beta-lactamase), forskolin EC10, beta-lactamase ratio; active means well fitted activation curve with a large enough effect in the signal ratio, with a control signal flat, not every such curve was filed as active; inconclusive means small, poorly fitted or top-dose-only effect, or effect the other way, or a change in a side signal; the % refers to the signal ratio
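Forskolin analogue NKH 477 at EC10 stimulated CRE-driven beta-lactamase in CHO cells alongside compound dilution series. Beta-lactamase was measured with CCF4, excitation 405 nm, emission ratio 460/530 nm.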
TSHR ag: TSH receptor (human) agonism | P16473 | HEK293-CNG-TSHR cells (CNG channel as cAMP sensor), membrane potential dye, cAMP | Potency, µM (top dose mostly 57.1 µM), actives largely listed as activators | 0.48% of 73,000 active | AID 926; active means well fitted activation curve with a large enough effect in the main read-out, with a control signal flat, not every such curve was filed as active; inconclusive means small, poorly fitted or top-dose-only effect, or a change in a side signal; inactive means no such curve, though single readings can be large or run the other way; reference of the percent scale not stated here;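 further: the control signal comes from parental cells without the receptor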
Target sequence (P16473 whole entry, looked up): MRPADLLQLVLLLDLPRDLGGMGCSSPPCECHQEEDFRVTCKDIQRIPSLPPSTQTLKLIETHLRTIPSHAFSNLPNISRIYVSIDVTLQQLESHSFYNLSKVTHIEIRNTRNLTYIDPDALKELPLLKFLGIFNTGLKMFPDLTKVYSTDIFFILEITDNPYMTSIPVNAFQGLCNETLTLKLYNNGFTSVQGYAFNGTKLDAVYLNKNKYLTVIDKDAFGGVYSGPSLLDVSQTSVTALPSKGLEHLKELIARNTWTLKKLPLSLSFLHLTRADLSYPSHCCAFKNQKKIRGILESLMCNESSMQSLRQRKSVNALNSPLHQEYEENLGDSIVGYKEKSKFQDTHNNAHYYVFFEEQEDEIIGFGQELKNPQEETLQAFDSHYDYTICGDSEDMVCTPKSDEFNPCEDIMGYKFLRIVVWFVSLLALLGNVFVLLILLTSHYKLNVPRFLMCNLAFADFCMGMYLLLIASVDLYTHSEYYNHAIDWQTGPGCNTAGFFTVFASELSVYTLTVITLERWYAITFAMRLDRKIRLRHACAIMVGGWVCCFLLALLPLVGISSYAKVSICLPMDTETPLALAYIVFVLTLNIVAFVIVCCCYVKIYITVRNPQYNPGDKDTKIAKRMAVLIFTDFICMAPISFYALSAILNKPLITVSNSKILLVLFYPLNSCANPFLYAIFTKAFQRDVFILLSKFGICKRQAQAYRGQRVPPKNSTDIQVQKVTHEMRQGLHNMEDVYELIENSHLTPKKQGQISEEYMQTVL
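cAMP rise detected as CNG-channel membrane depolarization by fluorescent dye (emission 590 nm), 30 min after compound, following 60 min dye loading containing 100 uM RO 20-1724 at room temperature. Cells: TSHR/CNG HEK 293, with parental CNG HEK 293 as control.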
ERK AVP inh: blocks ERK signaling stimulated by vasopressin. HEK293-V1b, vasopressin-stimulated pERK AlphaScreen. Potency, µM (titrated, usually from 57.5 µM), hits mostly inhibitors. 0.99% of 72,000 active. AID 995; further: nearly all actives have a fitted effect of over 55% in size
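HEK293 cells stably expressing V1b receptor, preincubated 30 min at 37 °C with compound, then stimulated 5 min with 25 nM vasopressin. Phospho-ERK by AlphaScreen SureFire after 5 h RT; normalized to DMSO and vasopressin; AC50 by Hill fit.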
HEK293 cAMP cs: raises cAMP in parental HEK293 cells, TSHR agonist counter-screen; Potency, µM (highest dose often 57.1 µM), actives largely listed as activators; 2.5% of 73,000 active; parental HEK293 CNG cAMP sensor, membrane potential fluorescence; further: nearly all actives have a fitted effect of over 55% in size
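Parental HEK 293 cells stably expressing a cAMP-gated CNG channel were loaded with membrane potential dye containing 100 uM RO 20-1724 for 60 min. Compound added for 30 min; depolarization read as fluorescence intensity at 590 nm.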
A number is an active result; – = inactive; ? = inconclusive; · = not tested or not shown; ! = not confirmed by another sample; [ ] = another dose, or the depositor's remark. Unless noted, the call rests on the fitted dose curve; in most records, active means well fitted curve in the direction sought with a large enough effect; inconclusive means small, poorly fitted or top-dose-only effect, or another doubt; inactive means no such curve, though single readings can be large; an effect the other way counts as inactive or inconclusive.

SMILES	Tau fil binding	CRE-bla Fsk	TSHR ag	ERK AVP inh	HEK293 cAMP cs
c1ccc(CCc2ccccc2-c2nc(-c3cccnc3)no2)cc1	–	3.2µM	?	–	?
COc1ccccc1-c1noc(-c2ccco2)n1	–	–	–	–	–
O=C(NCc1ccco1)C1CCN(C(=O)c2cc3sccc3n2Cc2ccc(Cl)cc2)CC1	–	–	?	?	13µM
Cc1cc(-c2ccc(N=Nc3cc(S(=O)(=O)O)c4ccccc4c3N)c(C)c2)ccc1N=Nc1cc(S(=O)(=O)O)c2ccccc2c1N	0.02µM	–	?	?	–
C=C[C@]1(C)C[C@H](OC(=O)CO)[C@]2(C)C3C(=O)CC[C@]3(CC[C@H]2C)[C@H](C)[C@H]1O (some centres not stated)	–[11.4 µM]	–[7.6 µM]	–[11.4 µM]	–[11.5 µM]	–[11.4 µM]
CCNc1ncc2ncc(=O)n(Cc3cccs3)c2n1	–	?	?	–	?
O=C(COC(=O)c1cc(-c2cccs2)nc2ccccc12)NCc1ccco1	15.8µM	–	·	?	–
C=CS(=O)(=O)c1ccc(Oc2ccc(S(=O)(=O)C=C)cc2)cc1	–	?	?	2.5µM	?
CC(=O)c1cccc(NS(=O)(=O)c2cccc(C(=O)O)c2)c1	·	·	–	·	–
C/C(CCN1CCCc2nc(C)c(C)cc21)=N\OC[C@@H](C)[C@H](OCc1ccccc1)C(C)C	·	·	–[11.4 µM]	–[11.5 µM]	–[11.4 µM]
COC(=O)[C@H](Cc1ccccc1)NC(=O)[C@H]1C[C@@H]1[C@H](NC(=O)OCc1ccccc1)c1ccccc1	–	–	?	–	15.8µM
N#CCCn1c(=O)c(-c2cccs2)nc2cnc(Nc3ccccc3)nc21	–	?	–	–	–
O=c1c(O)c(-c2ccc(O)cc2)oc2cc(O)cc(O)c12	31.6µM!	?	–	?	–
O=C(CSc1nc2cccnc2n1Cc1ccccc1)NCc1ccco1	–	–	?	?	6.3µM
N#Cc1ccccc1-c1ccc2ncnc(NCc3cccs3)c2c1	–	?	?	–	15.8µM
CCC(C)O (configuration not stated)	–	–	?	–	–
COC(=O)c1[nH]c2ccccc2c1NC(=O)CN1CCN(c2cccc(OC)c2)C(C)C1 (configuration not stated)	–	–	–	32µM	–
CCC(=C(CC)c1ccc(O)cc1)c1ccc(O)cc1	–	–	–	–	–
O=C(Nc1ccc(Cl)cc1C(=O)Nc1ccc(Br)cn1)c1ccco1	–	–	?	–	20µM
CCCn1c(=O)c2[nH]c(-c3ccccc3)nc2n(CCC)c1=O	?	0.2µM	–	–	–
O=c1c(-c2ccccc2)nc2cnc(N3CCNCC3)nc2n1C1CC1	–	?	–	–	–
O=C1c2oc3ccc(F)cc3c(=O)c2C(c2cccc(O)c2)N1CCCN1CCOCC1 (configuration not stated)	–	–	–	·	–
O=C1c2ccccc2C(=O)c2c1ccc(C(=O)O)c2-c1ccc2ccccc2c1	3.16µM	?	?	–[11.5 µM]	?
Cc1ccccc1OCc1nc2ccccc2c(=O)n1/N=C/c1ccco1	–	–	?	–	15.8µM
Cc1ccc(-c2nc(C(=O)NC3CCCCCC3)no2)cc1	–	–	?	–	20µM
SMILES	Tau fil binding	CRE-bla Fsk	TSHR ag	ERK AVP inh	HEK293 cAMP cs
CN1CCN(c2ncc3ncc(=O)n(Cc4ccc(F)cc4)c3n2)CC1	–	–	·	–	–
O=C(COC(=O)c1c2c(nc3ccccc13)CCCC2)Nc1ccc2c(c1)OCO2	15.8µM	–	?	?	?
CC(C)NC(=O)[C@@H]1C[C@H]1[C@@H](NC(=O)OCc1ccccc1)c1ccccc1	–	–	?	–	?
Cn1cccc1Cc1nnc(SCC(=O)N2CCCC2)n1CCc1ccccc1	–	–	–	?	–
CCCn1c(=O)c2ccccc2n2c(SCCOc3ccc(C)cc3)nnc12	–	?	?	–	20µM
NC(=S)NNC(N)=S	–	–	–	–	–
CCN(CC)CCCN1C(=O)C(O)=C(C(=O)c2ccco2)C1c1ccc(C)o1 (configuration not stated)	–	–	–	–	–
COc1ccc(CCC(=O)c2c(O)cc(O[C@@H]3O[C@H](CO)[C@@H](O)[C@H](O)[C@H]3O[C@@H]3O[C@@H](C)[C@H](O)[C@@H](O)[C@H]3O)cc2O)cc1O	–	–	?	–	?
Cc1ccc(-c2nc(-c3cccnc3)no2)cc1	–	?	–	–	–
COc1ccc2c(CSc3nc4nc(C)cc(C)n4n3)cc(=O)oc2c1	–	10µM	–	?	–
CC1(c2ccc3noc(-c4ccc(Cl)cc4)c3c2)OCCO1	?	–	?	16µM	?
N#CC1=C(N)Oc2n[nH]c(-c3ccc(F)cc3)c2C1c1cccnc1 (configuration not stated)	–	–	–[11.4 µM]	16µM	–
O=C1c2cccc(O)c2C(=O)c2c(O)cccc21	–	?	?	?	–
CC1CCc2sc3c(c2C1)c1ncnn1c(=O)n3CC(=O)c1ccc(Br)cc1 (configuration not stated)	–	–	?	–	16µM
NCC(=O)N[C@H](CO)C(=O)O	–[11.4 µM]	–[7.6 µM]	–[11.4 µM]	–[11.5 µM]	–[11.4 µM]
O=C(c1ccncc1)N1CCC2(CC1)CN(Cc1cc(C(F)(F)F)cc(C(F)(F)F)c1)C2	–	?	–	–	–
Cc1cc(C(=O)CSCCCn2c(=O)[nH]c3ccccc32)c(C)n1C	–	–	–	–	–
Cc1ccc(Nc2nc(N3CCOCC3)nc(N3CCOCC3)n2)cc1	–	–	–	–	–
CN(C)CN1C(=O)S/C(=C2/C(=O)N(CN(C)C)c3ccccc32)C1=O	–[11.4 µM]	–[7.6 µM]	–[11.4 µM]	–[11.5 µM]	–[11.4 µM]
O=S(=O)(Nc1cccnc1)c1cccc2cccnc12	–	–	–	·	–
Cc1cc2oc3c(c(=O)c2cc1C)C(c1ccc(C(C)C)cc1)N(CCCN1CCOCC1)C3=O (configuration not stated)	4µM	–	–	·	–
O=C(Cc1cc(=O)[nH]c(=O)[nH]1)N1CCC(Cc2ccccc2)CC1	25µM	?	–	·	–
COc1ccc(Nc2nc3ccccc3nc2C)cc1	20µM	?	–	–	–
Cn1c(CNc2ccccn2)c(C#N)c2ccccc21	–	–	–	–	–
COc1ccc(N2CCN(Cc3nc4c(c(=O)n(C)c(=O)n4C)n3Cc3ccccc3C)CC2)cc1	–	?	10µM	·	–
Cc1ccc(Cn2nnc3c(=O)n(Cc4cccc(C)c4)cnc32)cc1	–	?	?	–	?
O=C(c1cc2c(s1)CCCC2)n1cccn1	–	–	–	–	–

Compound activity deposited in PubChem by National Center for Advancing Translational Sciences (NCATS).
